# Source: PubChem BioAssay
# Sampled rows, rich in hits. Any-hit rate of the full collection: about 4%.
# HSV replic up = increases HSV replication in cells | hit rate 0.005% among 220,000 | maximum fold increase | HSV replication augmentation in cells, fold increase; in the data active = maximum fold increase above about 1.5; inconclusive = no clear call, values can overlap the other calls; tested in PC3 cells
# Measles CPE = protection of cells from measles virus | Measles virus-infected cells, CPE protection, absorbance | protection (pct of control), % at 4 µM | hit rate 1.5% among 140,000; in the data active = protection mostly above about 24%, no sharp cut-off; inactive = mostly below about 26%
# ROMK mod = human ROMK K+ channel modulation, primary screen. P48048. Tet-inducible ROMK, thallium flux fluorescence; actives lie on both sides. B-score at 10 µM. hit rate 2% among 130,000;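 active = signal ratio slope over the read window, or its plate-corrected B-score, at least 3 SD from the plate mean, either direction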;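 also: B-score of the F/F0 ratio slope over 7 to 12 s after thallium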
# Target sequence (P48048 whole entry, looked up): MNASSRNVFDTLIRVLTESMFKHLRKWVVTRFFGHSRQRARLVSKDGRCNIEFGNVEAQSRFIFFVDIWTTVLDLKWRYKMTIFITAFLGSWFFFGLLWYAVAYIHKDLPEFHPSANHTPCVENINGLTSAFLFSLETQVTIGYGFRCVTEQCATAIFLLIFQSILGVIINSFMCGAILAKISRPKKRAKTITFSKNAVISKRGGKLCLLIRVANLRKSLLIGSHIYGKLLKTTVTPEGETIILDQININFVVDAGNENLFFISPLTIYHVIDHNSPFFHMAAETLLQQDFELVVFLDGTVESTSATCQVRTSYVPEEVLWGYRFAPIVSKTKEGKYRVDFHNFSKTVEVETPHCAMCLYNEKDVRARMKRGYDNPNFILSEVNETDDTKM
# KCC2 mod = modulators of human KCC2 chloride dependent transport | KCC2 cells, thallium flux FluoZin-2 fluorescence | hit rate 2.2% among 190,000 | B-score of Tl+ flux slope (higher = more flux/activation; lower = inhibition) at 10 µM | Q9H2X9;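 active = thallium flux slope and its plate-corrected score both differing from the plate sample mean at a set confidence after two filtering rounds, in either direction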;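 also: slope of fluorescence scaled to starting intensity during 10 to 20 s after thallium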
# Arbovirus anti = arbovirus infection inhibition. hit rate 0.37% among 200,000. arbovirus infection cell-based antiviral screen. AID 1251. inhibition, % at 10 µM; in the data active = inhibition above about 30%
# KCC2 sec1 = confirmation of human KCC2 transport modulators. shares compounds with KCC2 mod. HEK293-KCC2, thallium flux, FluoZin2 fluorescence; stronger effect = higher value. normalised thallium flux (F/F0 slope) at 10 µM. hit rate 15% among 3,700;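 active = thallium flux slope above the same plate's solvent-only control mean plus 3 SD; inconclusive = the two replicate wells disagree; inactive = no significant difference from solvent-only control wells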
# KCC2 bumet counter = bumetanide-insensitive thallium flux in KCC2 cells with ouabain, counter-screen | shares compounds with KCC2 mod | HEK293-KCC2 + bumetanide/ouabain, thallium flux FluoZin2; stronger effect = higher value | normalized thallium flux at 10 µM | hit rate 49% among 3,700;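 active = thallium entry rate above the same plate's blocked-transporter control wells by more than 3 SD; inconclusive = the two repeat wells disagree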;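 also: raw slope of fluorescence over initial fluorescence between 10 and 20 s after thallium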
# KCC2 sec2 = KCC2 (human) modulation, second secondary assay | shares compounds with KCC2 mod | HEK293-KCC2, thallium flux FluoZin2 fluorescence; actives lie on both sides; F/F0 rise rate, 10–20 s post-thallium | normalized thallium flux at 10 µM | hit rate 23% among 3,700;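 active = thallium flux slope more than 3 SD above or below the plate's solvent-only control mean, mostly below; inconclusive = the two repeat wells disagreed; inactive = no significant shift from solvent-only controls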
# HEK counter1 = acts in parental HEK cells, KCC2 counter-screen. HEK293 parental cells, thallium flux FluoZin2, ouabain; baseline-ratio fluorescence slope, 10–20 s after thallium. hit rate 46% among 3,700. shares compounds with KCC2 mod. AID 1716. thallium flux rate (normalised fluorescence) at 10 µM;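 active = thallium flux rate significantly above the same plate's solvent-only control wells, beyond their mean plus 3 SD; inconclusive = the two replicate wells gave conflicting results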
# KCC2 ouabain = confirmation of human KCC2 modulators with ouabain | HEK293-KCC2, thallium flux FluoZin2 fluorescence; bidirectional: low = inhibitor, high = activator | raw Tl+ flux slope (below DMSO = inhibition, above = activation) at 10 µM | shares compounds with KCC2 mod | AID 1717 | hit rate 48% among 3,700;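 active = thallium flux slope beyond 3 SD from same-plate DMSO control mean in most replicates, usually higher, sometimes lower; inconclusive = repeat tests gave conflicting results; inactive = no significant difference from controls in most replicates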;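 also: slope of initial-normalized fluorescence between seconds 10 and 20 after thallium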
# HEK293 Tl flux2 = parental HEK flux effect, counter-screen 2; HEK293 parental, thallium flux FluoZin-2 fluorescence slope; thallium flux slope at 10 µM; shares compounds with KCC2 mod; AID 1718; hit rate 33% among 3,700;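 active = thallium flux slope above the same plate's solvent-control mean plus 3 SD in both duplicate wells; inconclusive = duplicate wells that disagreed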;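 also: run without ouabain in cells lacking the KCC2 cotransporter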
# A number is an active result; – = inactive; ? = inconclusive; · = no result shown.
SMILES,HSV replic up,Measles CPE,ROMK mod,KCC2 mod,Arbovirus anti,KCC2 sec1,KCC2 bumet counter,KCC2 sec2,HEK counter1,KCC2 ouabain,HEK293 Tl flux2
O=C(NC(=S)Nc1cc(Cl)ccc1O)c1cccc(Br)c1,–,·,·,6.5,·,–,0.031,–,0.014,0.027,0.018
O=C(CSc1ncnc2c1oc1ccccc12)N1CCCc2ccccc21,–,–,–,·,–,–,–,–,–,0.0163,–
CC(C)OC(=O)n1c(=S)oc2ccccc21,–,–,–,–,–,·,·,·,·,·,·
Cc1nn(-c2ccccc2)c(C)c1/C=N/NC(=O)c1ccccc1NS(=O)(=O)c1cccs1,–,–,–,–,–,·,·,·,·,·,·
COc1ccc(/C(O)=C2/C(=O)C(=O)N(CCN(C)C)C2c2ccccn2)cc1OC (stereo unspecified),–,–,–,4,–,–,–,–,?,–,?
S=C(N/N=C/c1cccs1)NC1CC2CCC1C2 (stereo unspecified),–,·,·,19,·,0.017,0.066,–,0.027,?,0.016
CNC(=O)C(=O)Nc1nc(C23CC4CC(CC(C4)C2)C3)cs1,–,·,–,3.87,–,–,0.0117,–,0.0127,?,0.0125
COc1ccccc1CNC(=O)CSc1ccc(-c2cccs2)nn1,·,·,–,-4.3,–,–,–,–,–,0.015,–
O=C(Nc1ccccc1N1CCN(c2ccccc2)CC1)c1ccccc1,–,·,–,–,–,·,·,·,·,·,·
Cc1ccc(NC(=S)N=Nc2c(O)[nH]c3ccccc23)cc1,–,·,–,4.3,–,–,0.018,–,0.0199,0.032,0.013
S=C(Nc1ccccc1)Nc1cccc(Cl)c1Cl,–,·,–,17,–,–,0.016,–,0.012,?,0.014
Fc1ccccc1-n1cc(-c2ccccc2)[nH]c1=S,–,·,–,70,–,0.019,0.12,?,0.046,0.08,0.02
COc1ccccc1-c1ccc(=O)n(CC(=O)NCc2ccc3c(c2)OCO3)n1,–,–,·,-3.7,–,–,0.0092,–,?,0.016,–
O=c1c2ccccc2nc(-c2ccc(Cl)cc2Cl)n1O,–,·,–,5.72,–,0.0121,0.0198,–,0.0116,0.0291,–
CC(=O)OCC1(C)CN(c2ccccc2)N(C(=O)c2ccc(F)cc2)C1=O (stereo unspecified),–,·,–,–,–,·,·,·,·,·,·
COc1ccc(COC[C@H](C)[C@H](O)[C@@H](C)[C@H]2OC(=O)[C@@H]2C)cc1,–,·,·,·,·,·,·,·,·,·,·
CCN(CC(=O)Nc1c(F)cccc1F)C(=O)CCc1ccc(OC)cc1,–,·,–,–,–,·,·,·,·,·,·
O=C(O)CCCC(=O)Nc1cccc(C(=O)Nc2ccccc2C(=O)O)c1,–,·,–,–,–,·,·,·,·,·,·
CCOC(=O)C1=C(Cc2ccc(OC)cc2)C(=O)c2ccccc2C1=O,·,–,·,6.6,–,–,0.0082,–,0.011,–,?
CC1(C)Cc2c(sc3[nH]c(=S)[nH]c(=O)c23)CO1,–,·,–,–,–,·,·,·,·,·,·
O=C(c1ccc2c(=O)n(C3CCCC3)c(=S)[nH]c2c1)N1CCCCCC1,–,·,–,5.32,–,–,0.0247,–,0.0101,–,0.0128
CCCc1cc(=O)oc2cc(C)cc(O)c12,–,–,–,·,–,·,·,·,·,·,·
CN(C(=O)c1c(Br)cnn1C)C12CC3CC(CC(C3)C1)C2,–,–,–,–,–,·,·,·,·,·,·
CCSc1nnc(NC(=O)CSc2nccn2-c2cccc(C)c2C)s1,–,–,–,3.1,–,–,0.016,–,0.015,–,0.018
CCOC(=O)CC(=O)NC1(Cc2ccc(O)cc2)CCCCC1,–,·,·,–,–,·,·,·,·,·,·
SMILES,HSV replic up,Measles CPE,ROMK mod,KCC2 mod,Arbovirus anti,KCC2 sec1,KCC2 bumet counter,KCC2 sec2,HEK counter1,KCC2 ouabain,HEK293 Tl flux2
CC(=O)C1=C(C)NC(SCC(N)=O)=C(C#N)C1CC(C)C (stereo unspecified),–,·,–,–,–,·,·,·,·,·,·
CCN(CC)S(=O)(=O)c1ccc(N2CCOCC2)c(NC(=O)c2cccc3ccccc23)c1,–,–,·,–,–,·,·,·,·,·,·
c1ccc(-n2c(-c3ccncc3)nnc2-c2ccco2)cc1,–,–,·,·,–,–,–,–,–,–,–
COc1ccc(S(=O)(=O)NCCOc2ccccc2)cc1-n1cnnn1,–,·,–,-3.8,–,–,?,0.025,–,0.017,–
CC1CCCN(C(=O)c2ccc3c(=O)n(C4CCCC4)c(=S)[nH]c3c2)C1 (stereo unspecified),–,·,–,15.5,–,–,0.0248,?,0.0224,?,–
O=C(O)C1=C[C@H](c2cccs2)C[C@H](OCc2ccc(CO)cc2)O1,–,·,·,–,·,·,·,·,·,·,·
NC1=NC[C@@H](Cc2ccc(O)cc2)N1CCc1cc(C(F)(F)F)cc(C(F)(F)F)c1,–,·,·,-3.19,·,–,–,0.0224,–,0.0136,–
Cc1cc2ccccn2c1C(=O)c1ccncc1,–,–,·,–,–,·,·,·,·,·,·
Nc1nnc(-c2ccccc2)s1,·,–,–,–,–,·,·,·,·,·,·
COc1ccc(Cl)cc1NC(=S)NCCSc1ccc(C)cc1,–,–,·,–,–,·,·,·,·,·,·
CC1CCCN(C(=O)CSc2nnc(-c3c[nH]c4ccccc34)o2)C1 (stereo unspecified),–,–,–,-3.75,–,–,–,?,–,?,–
O=C1CCC(=O)N1c1ccc(NC2CCN(Cc3ccccc3)CC2)c([N+](=O)[O-])c1,–,·,–,-5.9,–,–,–,0.025,?,–,–
COc1ccc(S(=O)(=O)NCc2ccccn2)cc1Cl,–,–,·,–,–,·,·,·,·,·,·
C/C(N)=C(/C#N)C(=O)CSc1nc2ccccc2c(=O)n1Cc1ccc(C)cc1,–,·,–,22,–,–,0.021,–,0.025,0.029,0.016
Nc1nnc(SCC(=O)c2ccccc2)s1,–,–,–,·,–,·,·,·,·,·,·
CCCCN(C)CCC(=O)Nc1ccc2c(c1)CCC2,–,·,–,6.1,–,–,?,–,–,–,–
O=C(O)COc1ccccc1/C=N/NC(=O)CN1CCN(Cc2ccc(Cl)cc2)CC1,–,·,·,–,·,·,·,·,·,·,·
CN1C(C(=O)NCc2ccccc2)CC2Cn3c(nc4cc(Cl)c(Cl)cc43)C21 (stereo unspecified),–,·,·,-3.2,·,–,–,0.0225,–,–,–
c1cc2c3c(cccc3c1)C(N1CCCCCC1)=N2,·,–,–,–,–,·,·,·,·,·,·
COC(=O)N/N=C/c1ccccc1,–,·,–,–,–,·,·,·,·,·,·
S=C(NC1CCCCC1)N1CCN(C2CCCCC2)CC1,–,·,–,–,–,·,·,·,·,·,·
